Values joined by “and” are separate entries in the source; they are usually repeats but may differ in a detail not shown here. Equal values may be shown once. A number with no mark means an inactive call. Results filed as inconclusive are left out. Active and inactive are the calls of the source. Calls follow the shape of the dose curve; as a rule, active = well fitted curve in the direction sought with a large enough effect; inconclusive = small, poorly fitted or top-dose-only effect, or another doubt; inactive = no such curve, though single readings can be large; an effect the other way counts as inactive or inconclusive.
Assays:
[1] = target: Cytochrome P450 3A4 (Homo sapiens) (UniProt P08684); assay: qHTS Assay for Inhibitors and Substrates of Cytochrome P450 3A4 (AID 884); also: potency is read from the fitted curve at half-maximal effect; nearly all actives have a fitted effect of over 50% in size
Chain of Cytochrome P450 3A4 (Homo sapiens) (P08684 whole entry, looked up): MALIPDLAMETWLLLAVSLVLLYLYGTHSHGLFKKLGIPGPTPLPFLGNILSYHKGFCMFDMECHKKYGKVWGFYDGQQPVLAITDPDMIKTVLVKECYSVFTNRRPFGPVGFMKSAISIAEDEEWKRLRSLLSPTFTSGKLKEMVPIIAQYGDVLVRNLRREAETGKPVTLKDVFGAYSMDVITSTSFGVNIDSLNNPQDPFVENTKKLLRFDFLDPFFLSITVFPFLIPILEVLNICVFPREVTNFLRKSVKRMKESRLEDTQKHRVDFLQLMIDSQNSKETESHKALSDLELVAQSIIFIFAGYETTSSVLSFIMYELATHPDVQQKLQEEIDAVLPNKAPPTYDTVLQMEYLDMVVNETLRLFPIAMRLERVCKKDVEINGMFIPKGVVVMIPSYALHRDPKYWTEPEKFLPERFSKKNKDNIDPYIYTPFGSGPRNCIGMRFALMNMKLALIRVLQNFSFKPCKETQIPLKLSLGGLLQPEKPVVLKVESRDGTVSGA
In short: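 20 nM human CYP3A4 with 25 uM Luciferin-PPXE (at KM) in 200 mM KPO4, preincubated 10 min with compound; NADPH regeneration started a 60 min RT reaction. Luciferin detected by luminescence, normalized to 57 uM ketoconazole as full inhibition.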

[2] = target: Cytochrome P450 3A4 (Homo sapiens) (UniProt P08684); assay: qHTS Assay for Activators of Cytochrome P450 3A4 (AID 885); also: nearly all actives have a fitted effect of over 65% in size
In short: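 Quantitative HTS format: compounds preincubated with 20nM human CYP3A4 and Luciferin-PPXE substrate at KM, reaction started by NADPH regeneration, stopped after 60 min, luciferase luminescence read 20 min later.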

[3] = target: Cytochrome P450 2D6 (Homo sapiens) (UniProt P10635); assay: qHTS Assay for Inhibitors and Substrates of Cytochrome P450 2D6 (AID 891);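 also: luciferin methyl ether substrate demethylated by CYP2D6 with NADPH regeneration; % is scaled to controls: 0 for no effect and ±100 for the full control effect; nearly all actives have a fitted effect of over 60% in size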
Chain of Cytochrome P450 2D6 (Homo sapiens) (P10635 whole entry, looked up): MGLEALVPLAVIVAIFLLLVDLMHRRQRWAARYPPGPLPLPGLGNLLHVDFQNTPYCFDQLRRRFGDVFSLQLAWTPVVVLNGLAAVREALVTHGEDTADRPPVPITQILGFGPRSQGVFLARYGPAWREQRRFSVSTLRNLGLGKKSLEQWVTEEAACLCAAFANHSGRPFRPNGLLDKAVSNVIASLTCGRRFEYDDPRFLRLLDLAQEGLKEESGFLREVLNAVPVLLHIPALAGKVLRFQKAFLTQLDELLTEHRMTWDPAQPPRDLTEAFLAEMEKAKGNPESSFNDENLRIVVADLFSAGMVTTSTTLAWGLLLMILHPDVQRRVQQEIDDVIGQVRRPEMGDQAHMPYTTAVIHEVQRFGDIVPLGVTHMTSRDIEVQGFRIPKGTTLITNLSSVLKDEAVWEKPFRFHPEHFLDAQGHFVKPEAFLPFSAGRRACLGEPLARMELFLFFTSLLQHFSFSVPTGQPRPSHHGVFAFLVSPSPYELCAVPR
In short: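 Human CYP2D6 (5 nM) with 30 uM Luciferin-ME EGE (at Km) in 100 mM KPO4, compound preincubated 10 min, then NADPH regeneration system for 60 min at room temperature. Luciferin read by luminescence; normalized to 1.43 uM quinidine.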

[4] = target: Cytochrome P450 2C19 (Homo sapiens) (UniProt P33261); assay: qHTS Assay for Inhibitors and Substrates of Cytochrome P450 2C19 (AID 899); also: potency is read from the fitted curve at half-maximal effect; nearly all actives have a fitted effect of over 60% in size
Chain of Cytochrome P450 2C19 (Homo sapiens) (P33261 whole entry, looked up): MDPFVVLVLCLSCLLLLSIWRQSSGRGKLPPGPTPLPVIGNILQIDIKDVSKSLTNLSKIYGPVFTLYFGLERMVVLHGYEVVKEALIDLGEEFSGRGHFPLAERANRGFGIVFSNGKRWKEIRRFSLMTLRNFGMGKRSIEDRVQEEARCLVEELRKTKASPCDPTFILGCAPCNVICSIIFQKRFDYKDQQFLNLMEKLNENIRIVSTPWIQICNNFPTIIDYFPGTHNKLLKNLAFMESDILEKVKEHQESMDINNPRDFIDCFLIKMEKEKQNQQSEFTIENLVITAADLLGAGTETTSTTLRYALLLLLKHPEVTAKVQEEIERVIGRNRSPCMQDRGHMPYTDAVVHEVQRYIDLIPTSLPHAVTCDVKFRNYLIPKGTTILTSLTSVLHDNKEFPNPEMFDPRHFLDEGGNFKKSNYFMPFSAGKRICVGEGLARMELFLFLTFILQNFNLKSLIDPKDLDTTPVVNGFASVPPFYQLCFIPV
In short: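 Signal comes from luciferase acting on luciferin released by CYP2C19-mediated hydroxylation of Luciferin-H EGE, 10uM (KM). Assay mix: 5nM enzyme, 50mM KPO4; 60 min at 37C with NADPH regeneration. Data normalized against 57uM ketoconazole.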

Row | SMILES | Potency [1] | activity change, positive = activation [2] | Potency [3] | Potency [4] | Potency [2]
1 | C=CCC1C=CC(Oc2ccc(F)cc2C)C(CO)O1 (stereo not drawn) | 3.98 µM (active) | -81.3% [at 11.4 µM] | inactive | 0.251 µM (active) | 
2 | COC(=O)[C@H]1C[C@@H]2CC[C@@H](O)C[C@@H]2N1Cc1c(F)cccc1Cl | 12.6 µM (active) |  |  |  | inactive
3 | C/C(CCN1CCCCc2nc(C)c(C)cc21)=N\O[C@@H](C)c1cn([C@H](CO)Cc2ccccc2)nn1 | 3.98 µM (active) and 5.01 µM (active) | -72.3% [at 11.4 µM] and -80.4% [at 11.4 µM] |  |  | 

— PubChem BioAssay (NCATS)
